SMILES strings stand for the structures. The panel holds about 83,000 compounds, 20% with a hit somewhere; the sample as a whole holds those more often.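 Results are percent growth after 48 hours of single-concentration exposure. 100 means growth as in untreated cells, lower positive values show inhibition; negative values down to -100 show cell death.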 Values without a mark were called inactive. Calls of active or inactive are those of the source. How the source made its calls: active means growth percent below 10; inactive means the rest.

Drawing on PubChem BioAssay (NCI), this text covers growth for eight molecules.

Test systems include NCI-H23 lung; NCI-H226 lung; NCI-H322M lung; HOP-62 NSCLC; NCI-H460 lung; HOP-92 NSCLC; NCI-H522 lung; A549/ATCC NSCLC; 786-0 renal; COLO 205 colon; DU-145 prostate; K-562 leukemia; MALME-3M melanoma; MDA-MB-231 breast; RXF 393 renal; SF-268 CNS; SF-295 CNS; SF-539 CNS; UACC-257 melanoma; M14 melanoma.
Common to all, as to test: NCI-60 one-dose screen, 48 h (100 = growth as untreated, 0 = no growth, -100 = all killed)
What all share (conditions): 10 µM unless noted

`O=Cc1c[nH]c2ccc(-c3csc4ccccc34)cc12`: the growth in the assay with NCI-H23 lung was 58%; with NCI-H226 lung it was 73.8%; in the assay with NCI-H322M lung, 83.2%; in the assay on HOP-62 NSCLC, 42.8%; with NCI-H460 lung, 29.3%; in the assay on HOP-92 NSCLC, 55.9%. The growth in the assay with NCI-H522 lung is 41.3%; in the assay with A549/ATCC NSCLC, 48.1%; in the assay on 786-0 renal, 58.4%; with COLO 205 colon, 71.6%; in the assay on DU-145 prostate, 80%; in the assay with K-562 leukemia, 8.16% (active). In addition, the growth in the assay with MALME-3M melanoma was 44.4%; in the assay with MDA-MB-231 breast it was 45.7%; in the assay on RXF 393 renal, 45.3%; in the assay with SF-268 CNS it was 44.5%; with SF-295 CNS, -22.6% (active); in the assay on SF-539 CNS it was 30.9%. In addition, the growth with UACC-257 melanoma is 39.3%; in the assay with M14 melanoma it was 23.5%.

On to `COC(=O)[C@]12CC[C@@H](C)[C@H](C)[C@@H]1C1=CC[C@@H]3[C@@]4(C)C(C=O)=C[C@@](C)(COC(C)=O)[C@@H]4C(=O)C[C@@]3(C)[C@]1(C)CC2`, for which the growth with NCI-H23 lung is 34.2%; with NCI-H226 lung, 38.7%; in the assay on NCI-H322M lung, 77.2%; in the assay on HOP-62 NSCLC, 50.1%; in the assay on NCI-H460 lung, 18.8%; in the assay with HOP-92 NSCLC, 47.7%. The growth in the assay on NCI-H522 lung was 12.9%; with A549/ATCC NSCLC it was 14.2%; in the assay with 786-0 renal it was 37.3%; in the assay with COLO 205 colon it was -9.64% (active); in the assay with DU-145 prostate it was 42.6%; in the assay with K-562 leukemia, 24.3%. Further, the growth in the assay with MALME-3M melanoma is 65.7%; with MDA-MB-231 breast, 46.8%; in the assay on RXF 393 renal, 55.8%; in the assay on SF-268 CNS, 42.2%; in the assay on SF-295 CNS, 32.1%; with SF-539 CNS, 53.7%. Moreover, the growth with UACC-257 melanoma was 37.8%; with M14 melanoma, 19.5%.

As to `O=C(c1ccccc1)N1N=C(c2ccccc2)CC1c1nnc2n(Cc3ccccc3)c(=O)c3c4c(sc3n12)CCCC4` (stereo not given), the growth is 116% in the assay on NCI-H23 lung; 110% with NCI-H226 lung; 89.4% with NCI-H322M lung; 98% in the assay on HOP-62 NSCLC; 107% with NCI-H460 lung; 95.3% in the assay on HOP-92 NSCLC. Besides, the growth is 91.6% in the assay on NCI-H522 lung; 89.3% in the assay on A549/ATCC NSCLC; 101% in the assay on 786-0 renal; 117% in the assay with COLO 205 colon; 116% in the assay on DU-145 prostate; 116% with K-562 leukemia. Further, the growth with MALME-3M melanoma is 85.2%; in the assay with MDA-MB-231 breast, 111%; in the assay with RXF 393 renal, 104%; in the assay on SF-268 CNS, 99.3%; in the assay with SF-295 CNS it was 138%; in the assay on SF-539 CNS it was 92.1%. In addition, the growth was 112% with UACC-257 melanoma and 111% in the assay with M14 melanoma.

In the case of `CCN1CCN(c2cc(C)nc(NCc3cc(Nc4ccnc5cc(Cl)ccc45)ccc3F)n2)CC1`, the growth in the assay on NCI-H23 lung was 56%; with NCI-H226 lung it was 83.7%; in the assay on NCI-H322M lung it was 90.2%; in the assay with HOP-62 NSCLC, 52.3%; with NCI-H460 lung, 61.8%; with HOP-92 NSCLC, 62.9%. The growth was 106% with NCI-H522 lung; 74.6% with A549/ATCC NSCLC; 85% in the assay with 786-0 renal; -86.2% (active) in the assay with COLO 205 colon; 50.7% in the assay on DU-145 prostate; 4.69% (active) with K-562 leukemia. Moreover, the growth in the assay on MALME-3M melanoma was 107%; in the assay with MDA-MB-231 breast it was 26.4%; with RXF 393 renal it was 58.5%; with SF-268 CNS, 58%; in the assay on SF-295 CNS, 31%; with SF-539 CNS, 55.7%. For the same molecule, the growth was 69.2% with UACC-257 melanoma and -64.3% (active) with M14 melanoma.

As to `Nc1n[nH]c(-c2cc(Cl)ccc2O)c1-c1ccccc1`, the growth with NCI-H23 lung was 71.4%; in the assay with NCI-H226 lung it was 70.5%; in the assay on NCI-H322M lung, 82.9%; in the assay on HOP-62 NSCLC it was 83.6%; in the assay with NCI-H460 lung, 102%; in the assay with HOP-92 NSCLC, 73.1%. The growth in the assay with NCI-H522 lung was 81.8%; in the assay on A549/ATCC NSCLC, 82.3%; with 786-0 renal it was 92.7%; with COLO 205 colon it was 101%; in the assay on DU-145 prostate it was 106%; in the assay with K-562 leukemia it was 67.9%. For the same molecule, the growth is 82.2% with MALME-3M melanoma; 78% in the assay on MDA-MB-231 breast; 86.4% with RXF 393 renal; 92.3% in the assay with SF-268 CNS; 102% in the assay with SF-295 CNS; 94.6% in the assay on SF-539 CNS. Moreover, the growth is 98.5% with UACC-257 melanoma and 93.8% in the assay with M14 melanoma.

For `COc1cccc(-c2nn(-c3ccccc3)cc2-c2ccnc(NCCCNC(=O)Nc3ccc(Cl)c(Cl)c3)c2)c1`, the growth is 15.1% with NCI-H23 lung; 47.9% with NCI-H226 lung; 24.3% with NCI-H322M lung; -5.99% (active) in the assay on HOP-62 NSCLC; 18.5% in the assay with NCI-H460 lung; -11.7% (active) with HOP-92 NSCLC. For the same molecule, the growth in the assay with NCI-H522 lung is -37% (active); in the assay on A549/ATCC NSCLC, 7.3% (active); with 786-0 renal, -38.7% (active); with COLO 205 colon, -44.7% (active); in the assay with DU-145 prostate it was 22.1%; in the assay on K-562 leukemia it was -13.6% (active). The growth is -27.1% (active) in the assay on MALME-3M melanoma; -37.2% (active) with MDA-MB-231 breast; 9.74% (active) in the assay with RXF 393 renal; 13.9% with SF-268 CNS; -4.97% (active) in the assay on SF-295 CNS; 1.74% (active) in the assay on SF-539 CNS. For the same molecule, the growth was -29.6% (active) with UACC-257 melanoma and -52% (active) in the assay on M14 melanoma.

In the case of `CCN1CCN(c2nc(C)cc(NCc3cc(Nc4ccnc5cc(Cl)ccc45)ccc3F)n2)CC1`, the growth with NCI-H23 lung is 46.5%; in the assay with NCI-H226 lung, 69.1%; in the assay on NCI-H322M lung, 50.5%; with HOP-62 NSCLC it was 12%; in the assay with NCI-H460 lung, -12.6% (active); with HOP-92 NSCLC, 36%. Besides, the growth in the assay with NCI-H522 lung was -14.8% (active); in the assay with A549/ATCC NSCLC it was 28%; in the assay on 786-0 renal it was -51.2% (active); in the assay with COLO 205 colon, -56.4% (active); in the assay on DU-145 prostate, 38%; in the assay on K-562 leukemia, -38.3% (active). The growth with MALME-3M melanoma is -69% (active); in the assay on MDA-MB-231 breast, -31.1% (active); in the assay on RXF 393 renal, -10.8% (active); in the assay with SF-268 CNS it was 16.6%; with SF-295 CNS, -55% (active); with SF-539 CNS, -81% (active). For the same molecule, the growth with UACC-257 melanoma was -57.7% (active); in the assay on M14 melanoma it was -83.7% (active).

As for `CCOC(=O)C/C(C)=N\NC(=O)c1ccncc1`, the growth in the assay on NCI-H23 lung was 101%; in the assay on NCI-H226 lung it was 112%; in the assay on NCI-H322M lung, 90.6%; in the assay with HOP-62 NSCLC it was 97.7%; in the assay on NCI-H460 lung, 103%; in the assay with HOP-92 NSCLC, -2.59% (active). Besides, the growth was 95.3% in the assay on NCI-H522 lung; 105% in the assay on A549/ATCC NSCLC; 92.1% in the assay with 786-0 renal; 124% in the assay on COLO 205 colon; 107% in the assay on DU-145 prostate; 93.2% in the assay with K-562 leukemia. Also, the growth is 83.8% in the assay on MALME-3M melanoma; 102% in the assay with MDA-MB-231 breast; 72.3% in the assay with RXF 393 renal; 101% with SF-268 CNS; 92.9% in the assay on SF-295 CNS; 97.7% in the assay with SF-539 CNS. In addition, the growth with UACC-257 melanoma was 107%; in the assay with M14 melanoma, 106%.
